The list is not random: actives were taken first. Their share in the collection is about 11%.
NPR1 antag: blocks ANP-stimulated signaling of human Npr1 receptor. P16066. HEK293 hNpr1 GloSensor cGMP, ANP-stimulated luminescence. Potency, µM (titrated, usually from 46.3 µM), usual class: inhibitors. hit rate 1.6% among 76,000; calls by dose curve; further: nearly all actives have a fitted effect of over 60% in size
Target sequence (P16066 whole entry, looked up): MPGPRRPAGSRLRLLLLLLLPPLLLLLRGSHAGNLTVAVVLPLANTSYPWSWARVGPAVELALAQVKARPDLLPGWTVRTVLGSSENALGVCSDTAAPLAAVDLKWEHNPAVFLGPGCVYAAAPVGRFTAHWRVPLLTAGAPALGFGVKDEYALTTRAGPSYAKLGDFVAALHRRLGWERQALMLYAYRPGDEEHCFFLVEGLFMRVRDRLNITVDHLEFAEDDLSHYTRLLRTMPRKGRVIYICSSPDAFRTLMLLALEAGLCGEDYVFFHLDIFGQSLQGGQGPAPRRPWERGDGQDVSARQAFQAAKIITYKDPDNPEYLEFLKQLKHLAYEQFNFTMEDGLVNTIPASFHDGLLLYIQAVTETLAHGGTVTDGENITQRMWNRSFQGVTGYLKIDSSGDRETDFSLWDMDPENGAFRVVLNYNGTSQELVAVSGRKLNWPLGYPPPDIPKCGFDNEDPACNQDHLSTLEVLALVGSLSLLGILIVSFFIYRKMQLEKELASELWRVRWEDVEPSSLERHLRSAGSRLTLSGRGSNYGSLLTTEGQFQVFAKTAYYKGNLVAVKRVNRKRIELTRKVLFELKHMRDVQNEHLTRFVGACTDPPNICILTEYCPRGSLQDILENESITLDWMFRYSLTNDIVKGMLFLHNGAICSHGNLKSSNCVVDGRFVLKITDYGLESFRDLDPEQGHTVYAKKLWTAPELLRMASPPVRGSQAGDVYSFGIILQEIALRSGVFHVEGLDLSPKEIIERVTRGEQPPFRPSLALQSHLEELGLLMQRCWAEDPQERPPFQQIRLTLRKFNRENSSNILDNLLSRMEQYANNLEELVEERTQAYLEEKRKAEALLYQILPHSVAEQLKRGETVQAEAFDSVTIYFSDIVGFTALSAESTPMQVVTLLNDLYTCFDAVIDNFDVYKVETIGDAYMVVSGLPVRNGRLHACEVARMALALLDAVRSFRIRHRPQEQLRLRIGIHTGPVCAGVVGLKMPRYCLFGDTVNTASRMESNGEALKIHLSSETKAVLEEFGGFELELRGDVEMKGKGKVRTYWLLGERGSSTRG
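Compound pre-incubated 30 min at room temperature on GloSensor-loaded HEK293 cells stably carrying hNpr1 and the pGS-40F cGMP biosensor. Stimulation uses hNppA at 0.1 nM final; luminescence is taken at baseline and 20 min post-agonist.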
Luciferase inh: Photinus pyralis luciferase inhibition. P08659. purified P. pyralis luciferase, luminescence, biochemical. Potency, µM (doses to about 115 µM), actives largely listed as inhibitors. hit rate 2.5% among 76,000. AID 1347043; further: nearly all actives have a fitted effect of over 65% in size
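Inhibitors were tested against purified firefly luciferase in a biochemical, low-substrate format (both substrates at 10uM) and luminescence measured with a CCD imager.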
NIH3T3 tox: cytotoxic compounds in NIH 3T3 cells. NIH 3T3 viability, CellTiter-Glo ATP luminescence, 48-72 h. Potency, µM (highest dose often 96.7 µM), usual class: inhibitors. hit rate 4.3% among 94,000. AID 1345082; further: nearly all actives have a fitted effect of over 55% in size
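Mouse fibroblast NIH 3T3 cells, 400 per well, received compound via pintool and were incubated for 48 or 72 hr prior to CellTiter-Glo ATP luminescence measurement.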
HEK293 tox: kills HEK 293 cells; HEK 293 viability, ATP luminescence (CellTiter-Glo), 48-72 h; Potency, µM (doses to about 115 µM), most hits filed as inhibitors; hit rate 6.6% among 94,000; AID 1345083; further: nearly all actives have a fitted effect of over 60% in size
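ATP-coupled CellTiter-Glo luminescence served as viability read-out, recorded 10 min after reagent addition at room temperature. HEK 293 cells, 250 cells/well, had been incubated with pintool-transferred compound for 48 or 72 hr at 37 degree Celsius.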
NPR1 antag cnf: hNpr1 antagonism, confirmation assay; AID 1347044; hit rate 76% among 1,400; shares compounds with NPR1 antag; Potency, µM (top dose mostly 57.6 µM), most hits filed as inhibitors; HEK293 hNpr1 cGMP GloSensor luminescence, ANP-stimulated; calls by dose curve; further: nearly all actives have a fitted effect of over 70% in size
NPR2 antag: hNpr2 antagonism, selectivity versus Npr1 | Potency, µM (series often up to 57.6 µM), usual class: inhibitors | shares compounds with NPR1 antag | hit rate 67% among 1,400 | HEK293 hNpr2 GloSensor cGMP luminescence, CNP-stimulated; calls by dose curve; further: nearly all actives have a fitted effect of over 70% in size
FLuc counter: FLuc enzyme inhibition, Npr1 counter-screen | purified FLuc enzyme, luminescence, Km substrate | Potency, µM (series often up to 57.6 µM), most hits filed as inhibitors | hit rate 0.7% among 1,400 | shares compounds with NPR1 antag
GloSensor cGMP: control cell line activity, Npr1 antagonist counter-screen | shares compounds with NPR1 antag | HEK293 GloSensor cGMP, SNP-stimulated, luminescence | Potency, µM (doses to about 57.6 µM), hits mostly inhibitors | hit rate 69% among 1,400 | AID 1347051; calls by dose curve; further: nearly all actives have a fitted effect of over 70% in size
Numbers stand for hits; i = inactive; ? = inconclusive; nt = no result given; ! = not active in a repeat. Unless noted, the call rests on the fitted dose curve; in most records, active means well fitted curve in the direction sought with a large enough effect; inconclusive means small, poorly fitted or top-dose-only effect, or another doubt; inactive means no such curve, though single readings can be large; an effect the other way counts as inactive or inconclusive.

SMILES | NPR1 antag | Luciferase inh | NIH3T3 tox | HEK293 tox | NPR1 antag cnf | NPR2 antag | FLuc counter | GloSensor cGMP
CCc1noc(-c2nc(-c3ccccc3OC)no2)n1 | i | i | i | ? | nt | nt | nt | nt
CC(C)c1noc(-c2cccn3c(CNC(=O)C(C)c4ccccc4)nnc23)n1 (stereo not drawn) | i | i | i | i | nt | nt | nt | nt
Cc1nn2c(c1-c1ccccc1OCc1ccccc1)N(Cc1ccc(C(=O)O)s1)CCC2 | 6.3µM | i | 32µM | 35µM | 5.4µM | 7.7µM | i | 6.1µM
Fc1ccc(CN2CCOC[C@H]2c2ncc(-c3ccc(F)cc3F)[nH]2)cc1 | ? | i | ? | 79µM | ? | ? | i | ?
Cc1ccc(S(=O)(=O)N2CCCC(Cn3c(C)nc4cccnc43)C2)cc1C (stereo not drawn) | ? | i | ? | ? | nt | nt | nt | nt
O=C(NCCCc1ccncc1)C1CC12CCN(C(=O)c1cccc(C(F)(F)F)c1)CC2 (stereo not drawn) | i | i | i | i | nt | nt | nt | nt
CN(Cc1cnccn1)c1ccc(-c2nc(CCCc3ccccc3)no2)cn1 | i | ? | i | i | nt | nt | nt | nt
COc1ccc(CN2CCNc3cc(Nc4cccnc4)ncc3C2)cc1O | i | i | ? | ? | nt | nt | nt | nt
CCOc1ccccc1NC(=O)Cn1c(-c2ccc(Cl)cc2)nc(C)c(CCO)c1=O | i | i | i | i | nt | nt | nt | nt
Cc1ccc(-c2nnc(C3CN(C(=O)Cc4ccccc4)CC34CCOCC4)o2)cc1 (stereo not drawn) | i | i | i | ? | nt | nt | nt | nt
O=C(c1ccc2nnc(-c3cc(F)ccc3F)n2c1)N1CCN(c2ncccn2)CC1 | nt | nt | i | i | nt | nt | nt | nt
CCOCCn1cc(C2CCN(S(=O)(=O)c3cccc(Cl)c3C)CC2)c2ccccc21 | i | i | i | ? | nt | nt | nt | nt
O=C(NCCc1ccc(Cl)cc1)C1CCCN(c2ccnc3ccnn23)C1 (stereo not drawn) | nt | nt | i | ? | nt | nt | nt | nt
CC1(CCCCc2ccccc2)COc2ccc(C(=O)N3CC(O)C3)cc2N1 (stereo not drawn) | 35.5µM | i | ? | ? | 39.6µM | 35.3µM | i | 31.4µM
COc1cc(Cl)ccc1-c1cccc(CCOc2cnc3c(ccn3CC(=O)O)c2)c1 | i | i | ? | ? | nt | nt | nt | nt
COCCCNC(=O)C1CCCCc2nnc(-c3ccccc3)n21 (stereo not drawn) | nt | nt | i | i | nt | nt | nt | nt
COc1ccc(-c2cn3cc(C(=O)NCc4ccccc4)nc3s2)cc1 | nt | nt | i | i | nt | nt | nt | nt
COc1ccc(OC)c(CNC(=O)c2nnn3c2COC(c2ccc(F)cc2)C3)c1 (stereo not drawn) | i | i | ? | ? | nt | nt | nt | nt
O=C(Cc1cccnc1)N1CCC2(CC1)CN(Cc1ccccc1)CC2CO (stereo not drawn) | i | i | i | ? | nt | nt | nt | nt
COc1ccc(C(=O)N2CCC3(CC2)N=C(c2ccc(Br)cc2)NO3)cc1 | 10µM | i | i | ? | 12µM | 14µM | i | 9.7µM
CN(C)C[C@@H]1CN(Cc2ccccn2)C[C@H]1NS(=O)(=O)c1ccccc1F | i | i | i | ? | nt | nt | nt | nt
Cc1ccc(CN2CCc3nc(C(=O)Nc4ccc(Cl)cc4)oc3CC2)cc1 | 14µM | i | ? | ? | 11µM | 9.9µM | i | 14µM
O=C(NCc1cccc(F)c1)c1csc(N2CCN(c3ccc(Cl)cc3)CC2)n1 | 13µM | i | i | ? | 24µM | 24µM | i | 22µM
CCn1cnnc1CC1CCCN(C(=O)c2cccc(F)c2)C1 (stereo not drawn) | nt | nt | i | i | nt | nt | nt | nt
COc1cccc(-c2c(C(=O)NCC3CCCCC3)nc3sccn23)c1 | nt | nt | ? | i | nt | nt | nt | nt
SMILES | NPR1 antag | Luciferase inh | NIH3T3 tox | HEK293 tox | NPR1 antag cnf | NPR2 antag | FLuc counter | GloSensor cGMP
Cc1ccc(-c2ccc(O)cn2)c2cccnc12 | ? | i | i | ? | ? | ? | i | ?
COc1cccc(C(=O)N2CCC(N3C[C@H](O)C[C@H]3C(=O)N3CCN(c4ccccc4)CC3)CC2)c1 | i | i | i | i | nt | nt | nt | nt
Cc1ccccc1C(=O)N1CCC(Cc2nc(-c3ccccc3)no2)CC1 | 8.9µM | i | ? | ? | 11µM | 17µM | i | 11µM
COc1ccc(CCC(=O)N2CCC[C@H]2c2nc(-c3ccccc3Cl)no2)cc1 | 12.6µM | i | ? | ? | 24.3µM | ? | i | 27.3µM
O=C(NCC1CCCCC1)c1nc2sccn2c1-c1cccnc1 | nt | nt | ? | i | nt | nt | nt | nt
O=C(O)Cn1ccc2cc(OCCc3cccc(-c4ccccc4)c3)cnc21 | i | i | i | ? | nt | nt | nt | nt
CCc1ccc(C(=O)N2CCC(Cc3nc(C(C)C)no3)CC2)cc1 | 16µM | i | ? | ? | 27µM | ? | i | 24µM
O=C(NC1CCCc2c1cnn2-c1ccc(F)cc1F)c1ccsc1 (stereo not drawn) | 11.2µM | i | ? | ? | 21.7µM | 19.3µM | i | 17.2µM
CCOCCN1C(=O)COC[C@@H]1[C@H](O)c1ccc(NC(=O)c2ccnc(Cl)c2)cc1 | i | i | ? | ? | nt | nt | nt | nt
O=C(NCCC1=CCCCC1)c1c(OCC2CC2)cc(=O)n2c1CCOCC2 | nt | nt | i | i | nt | nt | nt | nt
COc1ccc(CC(=O)N2CCC(Cc3nc(-c4ccc(F)cc4)no3)CC2)cc1 | 5.62µM | i | ? | ? | 7.69µM | 6.85µM | i | 6.11µM
O=C(Nc1ccc(Cl)cc1)c1nc2c(o1)CCN(Cc1ccc3cn[nH]c3c1)CC2 | 0.56µM | i | ? | 45µM | 3.5µM | 4µM | i | 4µM
COc1ccccc1-c1[nH]nc2ncc(C(=O)NCC3CC3)nc12 | ? | i | ? | ? | ? | 25µM | i | i
COc1ccc(Cl)cc1-c1ccc2c(c1)C(=O)N1CCN(C(=O)COc3ccccc3)C[C@@H]1C(=O)N2 | i | i | ? | ? | nt | nt | nt | nt
CCOC(=O)C1=C(C)N=C2SC=C(CC(=O)NCc3ccco3)N2C1c1ccccc1Cl (stereo not drawn) | 11µM | i | i | ? | ? | ? | i | i
COc1cccc(CC(=O)N2CCCn3nc(C)c(-c4ccccc4Oc4ccccc4)c32)c1 | ? | i | ? | 45µM | ? | 19µM | i | i
O=C1N(C2CCCCC2)C[C@H]2CN(Cc3ccc(C(F)(F)F)cc3)CCN12 | 12.6µM | i | ? | ? | 15.7µM | 19.8µM | i | 15.7µM
CC(C)Oc1ccc2c(NC(=O)c3cccnn3)nn(CC(F)(F)F)c2c1 | i | i | ? | ? | nt | nt | nt | nt
